MbtI inh: inhibitors of Mycobacterium tuberculosis siderophore enzyme MbtI; inhibition, % (concentration not given with the values); purified MbtI enzyme, fluorescence intensity read-out; P9WFX0; 0.89% of 100,000 active; in the data active = inhibition mostly above about 56%, no sharp cut-off; inactive = mostly below about 77%
Mtb MenB inh: blocks the Mycobacterium tuberculosis MenB enzyme; P9WNP5; MenB enzyme assay, absorbance read-out; inhibition, % (test concentration not listed); 0.43% of 100,000 active; in the data active = inhibition above about 21%, passing the limit was not always enough
Polio RdRp inh: inhibitors of poliovirus RNA polymerase binding and polymerization; P03300; poliovirus polymerase elongation, fluorescence polarization; active compounds read low; % elongation, % (compound at 16.7 µg/mL); 0.66% of 150,000 active; AID 588519; in the data active = % elongation below about 90%
Target sequence (P03300 1749-2209 limits assumed): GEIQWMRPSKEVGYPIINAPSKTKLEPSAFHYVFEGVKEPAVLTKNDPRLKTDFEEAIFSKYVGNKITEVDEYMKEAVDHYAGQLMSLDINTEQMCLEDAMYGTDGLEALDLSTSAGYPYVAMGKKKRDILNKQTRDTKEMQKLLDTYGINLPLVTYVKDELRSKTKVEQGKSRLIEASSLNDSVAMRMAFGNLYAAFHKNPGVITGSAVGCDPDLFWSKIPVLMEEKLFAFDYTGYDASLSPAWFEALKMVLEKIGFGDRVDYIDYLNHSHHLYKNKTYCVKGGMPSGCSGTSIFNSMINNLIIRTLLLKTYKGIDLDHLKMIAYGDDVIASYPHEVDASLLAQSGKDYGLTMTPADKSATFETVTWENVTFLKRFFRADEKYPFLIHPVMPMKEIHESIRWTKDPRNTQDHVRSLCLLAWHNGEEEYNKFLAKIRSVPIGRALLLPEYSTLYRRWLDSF
Active calls of the source: *; i = inactive; · = no result given; ! = repeats disagree. Compounds with a hit are over-represented: about 1.5% of the library has one in this group of screens.

SMILES	MbtI inh	Mtb MenB inh	Polio RdRp inh
CCc1cccc2c(/C=C3/C(=O)N(C)c4ccccc43)c[nH]c12	1	-61	101
CC(C)NCC(O)COc1cccc2ccccc12 (stereo not given)	61	-17	100*!
CCn1cc(C(=O)O)c(=O)c2cc(F)c(N3CCN(C(=S)Nc4ccc5c(c4)OCO5)CC3)cc21	-11	-8	99
Cc1cccc(-c2nnc(-c3ccccc3)o2)c1	-109	-29	103
O=C(CN1CCCCC1)N/N=C/c1ccc(/C=N/NC(=O)CN2CCCCC2)cc1	-8	-14	108
COC(=O)c1c(NC(=O)CCCOc2ccc(C(C)(C)C)cc2)sc2c1C(C(=O)OC)CC2 (stereo not given)	·	·	62*
CC1=C(C(=O)NN)Sc2ccccc2N1	6	7	92
C=CCN1CCN(Cc2nnnn2Cc2ccc(OC)cc2)CC1	1	42*	103
O=C1C=C/C(=N/N(Cc2ccccc2)c2ccccc2)O1	90*	1	101
O=C1NC(=Nc2ccccc2)S/C1=C/C=C/c1ccco1	1	-164	106
O=C1c2ccccc2C(=O)c2c1oc1c3c(ccc21)OCN(CCC1=CCCCC1)C3	5	-22	98
N#C/C(=C1\CCCN1)c1nc2ccccc2s1	-5	·	101
NC(=S)NCC1CCCO1 (stereo not given)	89*	-15	97
Cc1cc(C)c(C#N)c(=N)o1	109	1	55*
O=C1CCCCCN1Cc1nnc(SCCN2C(=O)c3ccccc3C2=O)o1	39	-3	102
C/C(=N\NC(=O)C(F)(F)F)c1ccccc1O	1	34*	103
CCc1ccnc(NC(=O)Nc2ccccc2C(C)(C)C)c1	-16	-10	109
O=C(Oc1ccc(F)cc1)c1nsc(Cl)c1Cl	·	-39	88*
O=C(c1cc2ccccc2oc1=O)N1CCCC1	25	38	98
O=c1[nH]c2ccccc2[nH]1	-1	8	94
COc1ccc(CN(C)C(=O)c2cc(C)on2)c(OC)c1	-6	-3	102
O=C(CSc1nncc(=O)[nH]1)NCc1ccccc1	11	1	99
COc1ccc(CCN2COc3ccc4c5c(oc4c3C2)C(=O)c2ccccc2C5=O)cc1OC	2	-13	98
COc1ccc(C(C(=O)NCc2ccccc2)N(Cc2ccco2)C(=O)c2cnccn2)cc1 (stereo not given)	-6	36*	99
CCOC(=O)c1nn(-c2ccc(OC)cc2)c(=O)c(C#N)c1C	-12	·	·
SMILES	MbtI inh	Mtb MenB inh	Polio RdRp inh
O=C(CSc1ncc(C(F)(F)F)cc1Cl)N1CCC(c2nc3ccccc3o2)CC1	4	-53	100
CN(C)c1ccc(NC(=S)c2ccccn2)cc1	68*	-61	103
COC(=O)Cn1cc(C(=O)OC)c2ccccc21	-4	12	102
Cc1sc2ncnc(N)c2c1C	i	-15	67*
CSc1nc(-c2ccc(Cl)cc2)nn1S(=O)(=O)c1ccc(NC(C)=O)cc1	28	-51	103
Cc1ccc(-c2cc3nc(C(F)(F)F)cc(C(F)(F)F)n3n2)cc1	-10	-9	104
O=C(/C=C/c1ccccc1Cl)Nc1ncn[nH]1	·	-30	67*
Nc1nonc1C(=O)N1CCCC1	10	46*	104
Cc1nc(NCCCCCO)c2nnn(Cc3ccc(F)cc3)c2n1	0	22	102
Cn1nc(C(=O)OC2CCCCC2=O)c2ccccc2c1=O (stereo not given)	0	-23	103
COc1ccc(-n2ncc3c(=O)n(CC(=O)N4CC(C)CC(C)C4)cnc32)cc1 (stereo not given)	-5	-36	100
O=C(O)c1cc2ccccc2nc1Cl	17	-6	76*
O=S(=O)(c1ccccc1C(F)(F)F)N1CCNCC1	-9	-18	100
CC1CCCC(C)N1NC(=O)c1ccc(-c2nc3ccccc3s2)o1 (stereo not given)	46	-12	101
CC12C=CC(O1)C1C(=O)N(c3ccccc3Cl)C(=O)C12 (stereo not given)	66*	·	103
CCS(=O)c1ccccc1C(=O)NCc1ccc(C)cc1 (stereo not given)	100*	-28	100
Cn1nc(-c2ccccn2)sc1=S	1	-28	100
Fc1ccccc1-c1nnc2ccc(C(F)(F)F)cn12	·	14	16*
N#C/C(=C\c1ccco1)C(N)=S	42	-214	92
Cc1cc(C(=O)CSc2nncs2)c(C)n1-c1ccc(F)cc1	-2	-8	106
N#C/C(C(N)=O)=C(/S)Nc1ccccc1	30	-16	101
CC(C)Cn1c(SCc2nnc(-c3cccs3)o2)nc(O)cc1=O	17	-165	83*
CC(C)(C)c1nc2c(o1)NC(N)=C(C(N)=O)C2c1ccc(OCC#N)cc1 (stereo not given)	·	-4	101
O=C(N/C=C\n1cnc2cc(C(F)(F)F)ccc21)c1cc2c(s1)CCC2	-2	·	102
O=C1CC(Nc2ccccc2)C(=O)N1c1ccccc1Cl (stereo not given)	·	-8	107
SMILES	MbtI inh	Mtb MenB inh	Polio RdRp inh
O=C(NCc1ccccc1)c1ccc2nc(-c3cccs3)c(-c3cccs3)nc2c1	22	-24	107
Cc1ccc2c(c1)N(C(=O)CN1C=NS(=O)(=O)c3ccccc31)CCO2	2	11	100
O=C(O)/C=C\C(=O)NCc1ccco1	9	-17	97
COC(=O)CC1C(=O)NCCN1C(=O)CSc1nc2ccccc2c(=O)n1-c1ccc(C)cc1 (stereo not given)	20	5	100
CCc1ccc(C(=S)N2CCOCC2)cc1	26	0	100
COc1ccc(OCC(=O)Sc2ccc(Cl)cc2)cc1	·	-20	81*
COC(=O)CC1SC(=O)NC1=S (stereo not given)	84*	-52	60
CCn1c(=O)n(CC)c2cc(N3CCCC3)c(NC(=O)C(C)(C)C)cc21	15	14	99
Cc1ccc(S(=O)(=O)N(CCO)Cc2cc3cc(C)c(C)cc3[nH]c2=O)cc1	32	17	102
CC(C)c1ccc(C2C(C#N)=C(N)SC(N)=C2C#N)cc1	·	-31	45
CCc1c(C)sc(NC(=O)c2cc(-c3ccccc3)on2)c1C#N	·	-11	83*
O=C(c1cc(-c2ccccc2)n[nH]1)N1CCCCC1	4	-14	103
N/C(=N\NS(=O)(=O)c1ccccc1)c1ccccn1	7	-13	104
CS(=O)(=O)Nc1ccc(/C(N)=N/O)cc1	-7	11	105
N#Cc1ccccc1CCl	0	·	101
N#Cc1ccc[nH]c1=S	61	-60	114
CCC(CO)NS(=O)(=O)c1cc(-c2nnc(OC)c3ccccc23)ccc1C (stereo not given)	1	-2	104
COc1ccc(CCNC(=O)CSc2nnc(C)s2)cc1OC	-1	-4	102
Nc1cc2ccccc2cc1C(=O)O	6	-15	52*
CCc1nc(SCc2ccccc2)[nH]c(=O)c1C	83*	0	102
CCOc1ccc(-c2cc(C(=O)N3CCOCC3)c3c(-c4ccc(C)cc4)[nH]nc3n2)cc1	-27	9	103

High-throughput results from PubChem.
